Assay results: a collection of fitness landscapes (doi:10.1126/science.1257360)
Over roughly 140,000 sequences, “enrichment ratio after two sorts for PhoP signalling” has its median near 0; the highest 2% begin near 11. Many of the other results were omitted from the sample, so the highest values are more common in it than they were.

B1: PhoQ; a variant is named by its letters at X, in order, P23837 (parent)
chain: MKKLLRLFFPLSLRVRFLLATAAVVLVLSLAYGMVALIGYSVSFDKTTFRLLRGESNLFYTLAKWENNKLHVELPENIDKQSPTMTLIYDENGQLLWAQRDVPWLMKMIQPDWLKSNGFHEIEADVNDTSLLLSGDHSIQQQLQEVREDDDDAEMTHSVAVNVYPATSRMPKLTIVVVDTIPVELKSSYMVWSWFIYVLSANLLLVIPLLWVAAWWSLRPIEALAKEVRELEEHNRELLNPATTRELTSLVRNLNRLLKSERERYDKYRTTLTDLTHSLKTPLXXLQXXLRSLRSEKMSVSDAEPVMLEQISRISQQIGYYLHRASMRGGTLLSRELHPVAPLLDNLTSALNKVYQRKGVNISLDISPEISFVGEQNDFVEVMGNVLDNACKYCLEFVEISARQTDEHLYIVVEDDGPGIPLSKREVIFDRGQRVDTLRPGQGVGLAVAREITEQYEGKIVAGESMLGGARMEVIFGRQHSAPKDE

Variants of: B1
Assay: enrichment ratio after two sorts for PhoP signalling (ratio (wild type AVST 3.29)); higher = more functional
Conditions: with PhoP (E. coli)

Row | Variant | enrichment ratio
1 | RSTG | ≤ 0.25
2 | YLPW | ≤ 0.25
3 | WEVD | ≤ 0.25
4 | ANLP | ≤ 0.25
5 | GSLM | 20.9
6 | GSGM | 8.45
7 | GSLF | 11.4
8 | GSFM | ≤ 0.25
9 | GNLF | 6.83
10 | TPLF | ≤ 0.25
11 | KGAD | ≤ 0.25
12 | MQRI | ≤ 0.25
13 | EYAR | ≤ 0.25
14 | AEMT | 5.41
15 | AEHG | ≤ 0.25
16 | AEYG | 36.3
17 | ADYG | ≤ 0.25
18 | AEGG | ≤ 0.25
19 | AEMG | 14.3
20 | AEMS | 31
21 | AIYG | 0.334
22 | AEEG | ≤ 0.25
23 | AEIG | 21.9
24 | AEMF | ≤ 0.25

Row | Variant | enrichment ratio
25 | QPAL | ≤ 0.25
26 | QTTM | ≤ 0.25
27 | SAVI | 3.04
28 | NWIW | ≤ 0.25
29 | RGNN | ≤ 0.25
30 | GTDL | ≤ 0.25
31 | AGMA | 5.7
32 | AEMA | 25.6
33 | AEGA | 11
34 | IMTE | ≤ 0.25
35 | PMNV | ≤ 0.25
36 | YHPY | ≤ 0.25
37 | TNGH | 7.13
38 | TATS | 19.8
39 | TATC | 7.1
40 | QASI | 12.8
41 | QRSI | ≤ 0.25
42 | TASI | 12.5
43 | KASI | ≤ 0.25
44 | TATH | 3.27
45 | TASK | 0.795
46 | NASS | ≤ 0.25
47 | NASI | ≤ 0.25
48 | TASS | 13.4

Row | Variant | enrichment ratio
49 | KASS | 1.62
50 | MVMH | ≤ 0.25
51 | DHNH | ≤ 0.25
52 | TATG | 18
53 | NASC | ≤ 0.25
54 | TASC | 12.7
55 | KATG | ≤ 0.25
56 | KASC | ≤ 0.25
57 | NATG | ≤ 0.25
58 | FSNY | ≤ 0.25
59 | TWVT | ≤ 0.25
60 | GTIG | 1.96
61 | GCMG | 16.9
62 | GQIV | 0.651
63 | GCCI | 5.84
64 | QCCG | ≤ 0.25
65 | GNIG | 1.98
66 | GCIG | 12.8
67 | GCGG | ≤ 0.25
68 | GQIG | 23.8
69 | GCVG | ≤ 0.25
70 | GCCG | 18.1
71 | GYIG | ≤ 0.25
72 | LGAY | ≤ 0.25

Row | Variant | enrichment ratio
73 | SVEV | ≤ 0.25
74 | YSQV | ≤ 0.25
75 | KMDL | ≤ 0.25
76 | NRSD | ≤ 0.25
77 | TNRT | ≤ 0.25
78 | FPTD | ≤ 0.25
79 | IEAY | ≤ 0.25
80 | AVEL | ≤ 0.25
81 | TKTL | 16
82 | AMTL | 4.39
83 | AVWL | ≤ 0.25
84 | AITL | 24.3
85 | AHTL | 6.56
86 | AETL | 15.1
87 | HKTL | ≤ 0.25
88 | MKTL | ≤ 0.25
89 | AVTL | 12.5
90 | MHYL | ≤ 0.25
91 | ALHS | ≤ 0.25
92 | THYA | ≤ 0.25
93 | TPED | ≤ 0.25
94 | WDQY | ≤ 0.25
95 | IFCF | ≤ 0.25
96 | ASEL | 3.67

Row | Variant | enrichment ratio
97 | LLTL | ≤ 0.25
98 | VRTL | ≤ 0.25
99 | ALTL | 15.2
100 | ADTL | ≤ 0.25
101 | AKTL | 12.5
102 | ASTL | 20.2
103 | KLTL | ≤ 0.25
104 | KKTL | ≤ 0.25
105 | ANTL | 12.9
106 | AWTL | ≤ 0.25
107 | LLVY | ≤ 0.25
108 | YYRY | ≤ 0.25
109 | RSKL | ≤ 0.25
110 | EIAA | ≤ 0.25
111 | SNVV | 7.87
112 | ACTL | 15.2
113 | ACTK | 4.69
114 | AGAW | ≤ 0.25
115 | PHQA | ≤ 0.25
116 | GQCE | 21.9
117 | GQCG | 16.6
118 | PNCG | ≤ 0.25
119 | GVCG | 12.7
120 | GQWG | ≤ 0.25

Row | Variant | enrichment ratio
121 | GVCW | 11.5
122 | GNCW | ≤ 0.25
123 | GTCG | 7.53
124 | PWCG | ≤ 0.25
125 | NVCW | ≤ 0.25
126 | GQCS | 4.33
127 | GQCI | 2.43
128 | TNLK | ≤ 0.25
129 | EITI | ≤ 0.25
130 | RPCA | ≤ 0.25
131 | WVGL | ≤ 0.25
132 | NTRE | ≤ 0.25
133 | RRCS | ≤ 0.25
134 | NLFK | ≤ 0.25
135 | SDVW | ≤ 0.25
136 | PHGP | ≤ 0.25
137 | NHGC | ≤ 0.25
138 | FFGC | ≤ 0.25
139 | KMNC | ≤ 0.25
140 | TMNC | 15.3
141 | TMTC | 13.5
142 | TMGC | 11.3
143 | TMPC | ≤ 0.25
144 | QPGC | ≤ 0.25

Row | Variant | enrichment ratio
145 | QGGC | 19.5
146 | DMNC | ≤ 0.25
147 | KCGC | ≤ 0.25
148 | TMNK | ≤ 0.25
149 | EFVE | ≤ 0.25
150 | GASP | ≤ 0.25
151 | HAHN | ≤ 0.25
152 | TCGC | 23.2
153 | TMPP | ≤ 0.25
154 | TMGQ | 5.04
155 | DMLC | ≤ 0.25
156 | TMLC | 13.8
157 | GMGC | ≤ 0.25
158 | VEGC | ≤ 0.25
159 | MITC | ≤ 0.25
160 | MEGC | ≤ 0.25
161 | NMLC | ≤ 0.25
162 | TMGA | 17.5
163 | MIGC | 41.4
164 | ATVL | 4.07
165 | EFKF | ≤ 0.25
166 | SCEM | ≤ 0.25
167 | AIGC | 5.62
168 | TMPI | ≤ 0.25

Row | Variant | enrichment ratio
169 | TMWA | ≤ 0.25
170 | TMKR | ≤ 0.25
171 | TMCR | 20.7
172 | THGC | 5.27
173 | CFGC | ≤ 0.25
174 | AQGC | 12.4
175 | NQGC | ≤ 0.25
176 | TMQR | 8.83
177 | TMTS | 11.7
178 | TGGC | 11.2
179 | RMSH | ≤ 0.25
180 | QWWT | ≤ 0.25
181 | TGKL | ≤ 0.25
182 | NNCI | ≤ 0.25
183 | HTDV | ≤ 0.25
184 | IQST | ≤ 0.25
185 | SVER | ≤ 0.25
186 | HCRQ | ≤ 0.25
187 | NKWN | ≤ 0.25
188 | KAGC | ≤ 0.25
189 | SRGC | ≤ 0.25
190 | TAGC | 13.9
191 | SSGC | 13.8
192 | LTGC | ≤ 0.25

Row | Variant | enrichment ratio
193 | FDGC | ≤ 0.25
194 | TDGC | 17.1
195 | KSGC | ≤ 0.25
196 | VGGC | ≤ 0.25
197 | MLHI | 1.88
198 | WSGR | ≤ 0.25
199 | TCPW | ≤ 0.25
200 | LTCV | ≤ 0.25
201 | RIDL | ≤ 0.25
202 | TYQH | ≤ 0.25
203 | CKSI | ≤ 0.25
204 | WTRS | ≤ 0.25
205 | TFHR | ≤ 0.25
206 | YNLV | 1.85
207 | DWIL | ≤ 0.25
208 | TQII | 15.7
209 | FQAY | ≤ 0.25
210 | THQY | 15
211 | TQSY | 12.3
212 | TQAY | 17
213 | TQID | ≤ 0.25
214 | LAAY | ≤ 0.25
215 | NHQY | ≤ 0.25
216 | SHQY | ≤ 0.25

Row | Variant | enrichment ratio
217 | FQII | ≤ 0.25
218 | DWSY | ≤ 0.25
219 | NVSY | ≤ 0.25
220 | EFDW | ≤ 0.25
221 | DSGT | ≤ 0.25
222 | HYAH | ≤ 0.25
223 | YAPS | 0.949
224 | YQLH | 0.516
225 | HVYR | ≤ 0.25
226 | NVQY | ≤ 0.25
227 | MMQY | ≤ 0.25
228 | SPQY | ≤ 0.25
229 | TSQY | 13.5
230 | KSQY | ≤ 0.25
231 | TQEY | ≤ 0.25
232 | TQQY | 15.1
233 | LAQY | ≤ 0.25
234 | TVQY | 19.2
235 | VSHP | ≤ 0.25
236 | ARTY | ≤ 0.25
237 | IGHH | 2.36
238 | LVAL | ≤ 0.25
239 | YMKE | ≤ 0.25
240 | RLRC | ≤ 0.25

Row | Variant | enrichment ratio
241 | RSML | ≤ 0.25
242 | VFML | ≤ 0.25
243 | YSML | 14.4
244 | FQML | 0.396
245 | VYML | ≤ 0.25
246 | QSML | 3.2
247 | VSML | 15.7
248 | VTML | 15.3
249 | FSML | 12.7
250 | VTEL | ≤ 0.25
251 | LPWT | ≤ 0.25
252 | DNAA | ≤ 0.25
253 | DPIA | ≤ 0.25
254 | GRAC | ≤ 0.25
255 | KSML | ≤ 0.25
256 | TSML | 17.8
257 | NSML | 4.86
258 | PARS | ≤ 0.25
259 | QYPA | ≤ 0.25
260 | YART | ≤ 0.25
261 | QKCC | ≤ 0.25
262 | HCGQ | ≤ 0.25
263 | NVGG | ≤ 0.25
264 | KIGQ | ≤ 0.25

Row | Variant | enrichment ratio
265 | TVGQ | 15.3
266 | PVGG | ≤ 0.25
267 | TVGG | 16.2
268 | ELLA | ≤ 0.25
269 | RCNM | ≤ 0.25
270 | THRA | ≤ 0.25
271 | PAWH | ≤ 0.25
272 | THDV | ≤ 0.25
273 | RHTL | ≤ 0.25
274 | TGCT | 1.82
275 | AKTS | 5.9
276 | NEQT | ≤ 0.25
277 | TEQT | 23.1
278 | TIQT | 12.7
279 | GGCT | 15.6
280 | AIQT | ≤ 0.25
281 | RIQT | ≤ 0.25
282 | MKTS | ≤ 0.25
283 | GNCT | 10.8
284 | TKTS | 11.9
285 | KRQT | ≤ 0.25
286 | QLVG | ≤ 0.25
287 | ADVM | 6.88
288 | KTVF | ≤ 0.25

Row | Variant | enrichment ratio
289 | GTKH | ≤ 0.25
290 | IWLA | ≤ 0.25
291 | KRCT | ≤ 0.25
292 | FDCT | ≤ 0.25
293 | ADCT | ≤ 0.25
294 | KDQT | ≤ 0.25
295 | TKCT | 38.2
296 | TDQT | 34.2
297 | KKCT | ≤ 0.25
298 | TDCT | 14.8
299 | ADQT | ≤ 0.25
300 | HRCT | ≤ 0.25
301 | TRCT | 18.2
302 | HKCT | ≤ 0.25
303 | SNRN | ≤ 0.25
304 | VNAY | ≤ 0.25
305 | NARV | ≤ 0.25
306 | WLPG | ≤ 0.25
